According to PubChem BioAssay:
Active and inactive are the calls of the source. Unless noted, no rule for the calls is given here.

Key:
[1] = resazurin metabolic signal in HepG2 cells – cell-based, resazurin fluorescence, 24 h, PK04 Diversity Set, profiling panel (AID 1172); settings: HepG2 viability, higher = more signal; also: test concentration not given here
[2] = budding yeast growth changes without added modifier – OD600, strain BY4716, 24 h, basal condition, primary screen (AID 1173); settings: S. cerevisiae BY4716 growth, OD600, 24 h; higher = more signal, called active from +8 up or from −8 down
[3] = viability profiling in MM1S myeloma cells – cell-based, resazurin fluorescence, basal, 24 h, PK04 Diversity Set, profiling panel (AID 1174); settings: higher = more signal, called active from +8 up or from −8 down;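 also: MM1S multiple myeloma cell line; test concentration not given here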
[4] = target: Dihydroorotate dehydrogenase (quinone), mitochondrial (Plasmodium falciparum (isolate 3D7)) (UniProt Q08210); assay: inhibition of P. falciparum DHODH – biochemical, C-terminal His tag, absorbance 600 nm, primary screen (AID 1175); settings: PfDHODH enzyme, DCIP absorbance 600 nm; higher = more signal, called active from +8 up or from −8 down;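 also: recombinant parasite enzyme with a five histidine tag at its C terminus; test concentration not given here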
Sequence of Dihydroorotate dehydrogenase (quinone), mitochondrial (Plasmodium falciparum (isolate 3D7)) (Q08210 whole entry, looked up): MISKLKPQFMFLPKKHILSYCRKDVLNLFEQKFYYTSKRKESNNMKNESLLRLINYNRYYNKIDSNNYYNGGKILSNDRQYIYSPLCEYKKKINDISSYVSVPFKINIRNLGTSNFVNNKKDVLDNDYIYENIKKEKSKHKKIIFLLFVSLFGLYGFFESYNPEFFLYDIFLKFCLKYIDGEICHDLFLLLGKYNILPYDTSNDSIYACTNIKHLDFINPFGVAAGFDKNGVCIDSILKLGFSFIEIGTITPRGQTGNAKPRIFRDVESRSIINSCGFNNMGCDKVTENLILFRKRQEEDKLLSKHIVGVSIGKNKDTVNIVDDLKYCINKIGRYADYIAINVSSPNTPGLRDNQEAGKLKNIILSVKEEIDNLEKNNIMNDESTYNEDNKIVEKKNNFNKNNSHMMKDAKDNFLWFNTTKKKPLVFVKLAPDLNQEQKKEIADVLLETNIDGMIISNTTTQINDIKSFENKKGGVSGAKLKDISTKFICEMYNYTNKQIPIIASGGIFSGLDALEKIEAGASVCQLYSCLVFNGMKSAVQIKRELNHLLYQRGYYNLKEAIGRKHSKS

[5] = inhibition of PAO1 biofilm formation – strain PAO1, LB-PBS medium, absorbance 600 nm, primary screen (AID 1176); also: test concentration not given here; settings: P. aeruginosa PAO1 growth/biofilm, A600, 12 h; higher = more signal
[6] = growth modulation of vineyard yeast isolate – strain RM11-1a, OD600, basal, 24 h, primary screen (AID 1177);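 also: cultures grown under basal conditions with no added stressor; test concentration not given here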; settings: S. cerevisiae RM11-1a growth, OD600, 24 h; higher = more signal, called active from +8 up or from −8 down
[7] = growth of efflux-deficient E. coli DRC39 – strain DRC39, OD650, 24 h, E. coli filamentation inducers, primary screen (AID 1178);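 also: growth measured as culture turbidity by optical density at 650 nm; test concentration not given here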; settings: E. coli DRC39 acrAB, higher = more signal, called active from +8 up or from −8 down
[8] = growth of efflux-deficient E. coli DRC39 – strain DRC39, OD650, 48 h, E. coli filamentation inducers, primary screen (AID 1179);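 also: screen aims at cell division blockers that make cells filament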; settings: E. coli DRC39 delta-acrAB growth, higher = more signal, called active from +8 up or from −8 down
[9] = viability profiling in RPMI8226 myeloma cells – cell-based, resazurin fluorescence, basal, 24 h, PK04 Diversity Set, profiling panel (AID 1180); settings: higher = more signal;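 also: RPMI8826 multiple myeloma cell line at 5000 cells per well; test concentration not given here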
[10] = target: E3 ubiquitin-protein ligase XIAP (Homo sapiens) (UniProt P98170); assay: small molecules binding XIAP protein – biophysical, small-molecule microarray, fluorescence 635 nm, primary screen (AID 1181); settings: higher = more signal;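 also: score merges 667 nm emission and signal to noise over triplicate slides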
Sequence of E3 ubiquitin-protein ligase XIAP (Homo sapiens) (P98170 whole entry, looked up): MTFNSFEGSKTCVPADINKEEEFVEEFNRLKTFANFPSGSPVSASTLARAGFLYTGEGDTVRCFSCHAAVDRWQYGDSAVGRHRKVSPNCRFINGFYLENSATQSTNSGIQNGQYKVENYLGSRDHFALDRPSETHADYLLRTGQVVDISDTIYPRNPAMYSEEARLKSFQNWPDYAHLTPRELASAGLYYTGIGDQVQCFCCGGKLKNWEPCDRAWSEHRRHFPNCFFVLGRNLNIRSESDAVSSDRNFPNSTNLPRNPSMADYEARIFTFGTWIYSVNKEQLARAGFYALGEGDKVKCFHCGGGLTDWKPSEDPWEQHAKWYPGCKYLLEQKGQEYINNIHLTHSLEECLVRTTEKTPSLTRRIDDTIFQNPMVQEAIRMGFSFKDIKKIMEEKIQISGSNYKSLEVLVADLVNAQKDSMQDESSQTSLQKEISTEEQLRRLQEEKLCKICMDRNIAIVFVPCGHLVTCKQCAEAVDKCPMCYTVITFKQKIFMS

Row | Compound | z-score [1] | z-score [2] | z-score [3] | composite z-score [4] | z-score [5] | z-score [6] | z-score [7] | z-score [8] | z-score [9] | composite z-score [10]
1 | COC(=O)[C@@]1(CCC(=O)OC(C)(C)C)N=C(c2ccc(OCCCO)cc2)O[C@H]1c1ccccc1N=[N+]=[N-] | -1.15 | 0.381 (inactive) | -6.96 (inactive) | 0.414 (inactive) | 2.78 (inactive) | 1 (inactive) | 0.276 (inactive) | -0.903 (inactive) | -5.04 | 0.168
2 | C=C(C)[C@@H]1CC=C(C(O)C2C=CC3C(=O)N(C)C(=O)C3N2Nc2ccccc2)CC1 (stereo not given in full) | -0.709 | 0.773 (inactive) | -1.03 (inactive) | 0.849 (inactive) | 0.751 (inactive) | 1.45 (inactive) | -0.683 (inactive) | -0.472 (inactive) | -0.581 | 0.0688
3 | COC(=O)[C@@]1(Cc2ccc(OC)cc2)[C@H]2c3cc(C(=O)N(C)C)n(CCc4ccccn4)c3C[C@H]2CN1C(=O)c1ccccc1 | -1.31 | 2.55 (inactive) | -2.34 (inactive) | -0.0595 (inactive) | 0.908 (inactive) | 1.51 (inactive) | -1.2 (inactive) | -0.655 (inactive) | -1.93 | 0.264
4 | CO[C@H]1O[C@H](CO)[C@@H](OC(=O)Nc2cccc(F)c2)[C@H](OC(=O)Nc2ccccc2)[C@@H]1OC(=O)Nc1ccccc1 | -1.62 | 0.706 (inactive) | -2.56 (inactive) | 0.127 (inactive) | 0.758 (inactive) | 0.666 (inactive) | -0.002 (inactive) | -0.0057 (inactive) | -2.4 | 0.0623
5 | O=C1NC(=O)C2C1C=CC(C(O)c1cccs1)N2Nc1ccc(Cl)cc1Cl (stereo not given) | -1.14 | -6.97 (inactive) | -0.597 (inactive) | 0.572 (inactive) | 1.08 (inactive) | 1.45 (inactive) | 0.0751 (inactive) | -0.86 (inactive) | -0.229 | 0.0374
6 | CCCCCN1CC=CC23O[C@@H]4C=CCCOC(=O)C4[C@H]2C(=O)N(CCCCCO)[C@@H]3C1=O (stereo not given in full) | 0.476 | 0.388 (inactive) | 0.66 (inactive) | -0.185 (inactive) | -0.304 (inactive) | 0.467 (inactive) | 0.685 (inactive) | 0.67 (inactive) | 0.802 | 0.263
7 | Cc1ccc(S[C@]2(C(=O)NCCCN(C)C)CC(=O)N(Cc3cc(C(F)(F)F)cc(C(F)(F)F)c3)[C@@H]2c2ccc(CO)cc2)cc1 | -0.144 | -1.33 (inactive) | -0.522 (inactive) | -0.132 (inactive) | 0.621 (inactive) | -0.607 (inactive) | 0.0957 (inactive) | -0.339 (inactive) | -0.402 | 0.164
8 | O=C1N[C@@H](Cc2ccccc2)C(=O)N2[C@@H]1C[C@@H](C(=O)O)[C@H]2c1cccc(OCCO)c1 | -1.6 | 0.165 (inactive) | -0.0089 (inactive) | -2.58 (inactive) | 0.0499 (inactive) | 0.346 (inactive) | 0.395 (inactive) | 0.993 (inactive) | -0.277 | -0.102
9 | CCCCN1CC=CC23O[C@@H]4C=CCCOC(=O)C4[C@H]2C(=O)N(CCCCCCO)[C@@H]3C1=O (stereo not given in full) | 0.0635 | 0.254 (inactive) | -0.846 (inactive) | -1.01 (inactive) | -0.14 (inactive) | 0.308 (inactive) | 0.013 (inactive) | 0.383 (inactive) | -0.461 | -0.141
10 | COc1ccc([C@H]2OC[C@@H]3C[C@@H](Cc4ccccc4)C(=O)N32)cc1 | -0.384 | -3.32 (inactive) | 0.111 (inactive) | -0.431 (inactive) | -0.0513 (inactive) | -0.64 (inactive) | -0.562 (inactive) | -0.873 (inactive) | -0.219 | -0.0337
11 | CC(C)C(O)C1C=CC2C(=O)N(c3ccccc3)C(=O)C2N1Nc1ccc([N+](=O)[O-])cc1 (stereo not given) | -0.283 | -0.539 (inactive) | -0.413 (inactive) | -0.0755 (inactive) | 0.312 (inactive) | -0.0749 (inactive) | -0.912 (inactive) | -0.347 (inactive) | -0.601 | 0.302
12 | CC(C)[Si]1(C(C)C)O[C@@H](c2ccccc2)c2cc(-c3ccc(-c4ccc(Cl)c(Cl)c4)o3)nc(-c3ccccc3)c21 | -0.0945 | -1.38 (inactive) | -0.274 (inactive) | 1.74 (inactive) | 0.574 (inactive) | -0.282 (inactive) | -0.0522 (inactive) | -0.221 (inactive) | -0.406 | -0.202
13 | CN(C)C(=O)[C@@]1(CCS(=O)(=O)c2ccccc2)COC(c2ccc(OCCCO)cc2)=N1 | -0.837 | 1.14 (inactive) | -2.38 (inactive) | 0.989 (inactive) | 1.03 (inactive) | 1.08 (inactive) | 0.73 (inactive) | 0.56 (inactive) | -2.08 | -0.0502
14 | Cc1ccccc1C(O)C1C=CC2C(=O)N(c3ccccc3)C(=O)C2N1Nc1ccc(C(C)C)cc1 (stereo not given) | -1.7 | -0.945 (inactive) | -1.31 (inactive) | 1.82 (inactive) | 0.807 (inactive) | 1.93 (inactive) | -0.765 (inactive) | -1.14 (inactive) | -1.06 | 1.24
15 | COc1ccc(CCNC(=O)[C@@]2(Sc3ccc(C)cc3)CC(=O)N(C(C)C)[C@@H]2c2ccc(CO)cc2I)cc1 | 0.104 | -1.77 (inactive) | -1.63 (inactive) | 0.0834 (inactive) | 0.196 (inactive) | -0.894 (inactive) | -0.246 (inactive) | -0.126 (inactive) | -2.47 | 0.0374
16 | C[N+](C)(C)CCCCCCNC(=O)[C@@H]1C[C@@H]2C(=O)N[C@@H](Cc3ccccc3)C(=O)N2[C@@H]1c1cccc(OCCO)c1 | 0.844 | -0.393 (inactive) | 0.328 (inactive) | -0.0631 (inactive) | -0.27 (inactive) | 0.153 (inactive) | 1.14 (inactive) | 1.35 (inactive) | 0.755 | 0.0905
17 | CCCC#C[Si](O[C@H](CC)c1cn(Cc2cccc(Cl)c2)nn1)(C(C)C)C(C)C | 0.345 | -12.9 (active) | 0.0454 (inactive) | -0.345 (inactive) | -0.0057 (inactive) | 0.61 (inactive) | 1.11 (inactive) | 0.775 (inactive) | 0.33 | -0.0855
18 | O=C1C[C@@](C(=O)NCCN2CCOCC2)(c2ccc([N+](=O)[O-])cc2)[C@@H](c2ccc(CO)cc2I)N1CC12CC3CC(CC(C3)C1)C2 | -5.11 | -12.9 (active) | -6.88 (inactive) | -0.227 (inactive) | 0.941 (inactive) | -21.4 (active) | -0.272 (inactive) | -0.305 (inactive) | -5.62 | -0.0095
19 | CCCC[C@@H]1C[C@H]1[C@@H](NC(=O)c1cccs1)c1ccc(-c2ccccc2)cc1 | 1.13 | 0.748 (inactive) | 0.921 (inactive) | -1.02 (inactive) | 1.03 (inactive) | 0.822 (inactive) | -0.409 (inactive) | -0.384 (inactive) | 0.661 | 0.416
20 | COc1ccc(CCNC(=O)[C@@]2(C)c3ccccc3C(=O)N(C(C)C)[C@H]2c2ccc(CO)cc2)cc1 | -0.848 | -0.51 (inactive) | 0.0132 (inactive) | 0.12 (inactive) | -0.149 (inactive) | -0.54 (inactive) | -0.166 (inactive) | 0.0299 (inactive) | 0.332 | -0.252
21 | C=CCNC(=O)[C@@H]1[C@H]2C(=O)O[C@H](c3ccccc3)[C@H](c3ccccc3)N2[C@H](c2ccc(OCCO)cc2)[C@@]12C(=O)Nc1ccc(C#CCC(C(=O)OC)C(=O)OC)cc12 | 0.874 | 1.12 (inactive) | -6.55 (inactive) | -4.92 (inactive) | 1.89 (inactive) | 2.26 (inactive) | 0.196 (inactive) | 0.286 (inactive) | -5.98 | 0.132
22 | C=CCOC(=O)[C@H]1[C@@H]2C(=O)O[C@@H](c3ccccc3)[C@@H](c3ccccc3)N2[C@@H](c2ccc(OCCOC(=O)[C@H]3C[C@H]4C(=O)N[C@@H](CCCCNC(C)=O)C(=O)N4[C@H]3c3cccc(OCCO)c3)cc2)[C@]12C(=O)Nc1ccccc12 | 0.514 | 0.922 (inactive) | 0.618 (inactive) | 0.592 (inactive) | 3.14 (inactive) | 1.29 (inactive) | 0.561 (inactive) | -0.581 (inactive) | 0.491 | -0.0338
23 | CC(C)C(=C=CC[C@@H](O)c1ccc(OCCO)cc1)C[C@@H](O)COCc1ccccc1 | 0.932 | -2.26 (inactive) | 0.189 (inactive) | -2.2 (inactive) | 0.919 (inactive) | -2 (inactive) | 1.38 (inactive) | 1.29 (inactive) | 1.55 | 0.108
24 | COc1cc(Br)cc(C(O)C2C=CC3C(=O)N(C)C(=O)C3N2N2CCCCC2)c1OC (stereo not given) | -1.17 | -1.43 (inactive) | -1.17 (inactive) | -0.282 (inactive) | 0.406 (inactive) | 1.25 (inactive) | -0.596 (inactive) | -0.683 (inactive) | -1.07 | 0.0123
25 | CN1C(=O)C2C=CC(C(O)c3ccco3)N(Nc3ccccc3)C2C1=O (stereo not given) | -0.86 | 1.35 (inactive) | -0.944 (inactive) | 1.24 (inactive) | 1.41 (inactive) | 1.61 (inactive) | -0.436 (inactive) | -0.0442 (inactive) | -0.328 | 0.42
26 | C[C@H]1NC(=O)[C@@]23C(=O)N[C@@H](Cc4ccccc4)C2[C@H](C)[C@@]2(C)O[C@H]2C3/C=C/C/C=C\CNC(=O)[C@@H]2CCCN2C1=O (stereo not given in full) | 0.23 | -0.704 (inactive) | 0.607 (inactive) | -1.43 (inactive) | -0.0126 (inactive) | -0.0532 (inactive) | 0.901 (inactive) | 0.534 (inactive) | 1.14 | 0.0049
